# In the supplement of paper PMC8728848:
# Only a selection was taken, and the strongest signals are over-represented in it overall.
# B1: SUN4 (Saccharomyces cerevisiae), P53616 (protein)
# chain: MGSSHHHHHHSSGLVPRGSHNGSIYGDLADFSGPYEKFEDGTIPCGQFPSGQGVIPISWLDEGGWSGVENTDTSTGGSCKEGSYCSYACQPGMSKTQWPSDQPSDGRSIGGLLCKDGYLYRSNTDTDYLCEWGVDAAYVVSELSNDVAICRTDYPGTENMVIPTYVQAGDSLPLTVVDQDTYYTWQGLKTSAAYYVNNAGISVEDACVWGSSSSGVGNWAPLNFGAGSSDGVAYLSLIPNPNNGNALNFNVKIVAADDSSTVNGECIYENGSFSGGSDGCTVSVTAGKAKFVLYN
# Key:
# Assay in all cases: glycan array binding signal (z-score within array); higher = stronger binding
# Conditions in all cases: glycan notation: IUPAC condensed, linker removed; mutation: Q318A
# [1] = target: Fuc(a1-2)Gal(b1-3)GalNAc(b1-4)[Neu5Ac(a2-3)]Gal(b1-4)Glc
# Outline: (§1)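 From the Consortium for Functional Glycomics database, 3228 arrays were curated, keeping only those whose protein sequence was available. Binding is given as a within-array Z-score averaged across arrays sharing a protein sequence and across linkers. Negative Z-scores can be read as non-binding.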
# [2] = target: Fuc(a1-2)Gal(b1-3)GlcNAc(b1-3)[Fuc(a1-2)Gal(b1-3)GlcNAc(b1-6)]GalNAc
# Outline: as §1
# [3] = target: Fuc(a1-2)Gal(b1-4)Fuc(a1-3)]GlcNAc(b1-2)Man(a1-3)[Fuc(a1-2)Gal(b1-4)[Fuc(a1-3)]GlcNAc(b1-2)Man(a1-6)]Man(b1-4)GlcNAc(b1-4)GlcNAc
# Outline: as §1
# Fuc(a1-2)Gal(b1-4)GlcNAc = target: Fuc(a1-2)Gal(b1-4)GlcNAc
# Outline: as §1
# [4] = target: Fuc(a1-2)Gal(b1-4)GlcNAc(b1-2)Man(a1-3)[Fuc(a1-2)Gal(b1-4)GlcNAc(b1-2)Man(a1-6)]Man(b1-4)GlcNAc(b1-4)GlcNAc
# Outline: as §1
# [5] = target: Fuc(a1-2)Gal(b1-4)GlcNAc(b1-3)Gal(b1-4)GlcNAc(b1-2)Man(a1-3)[Fuc(a1-2)Gal(b1-4)GlcNAc(b1-3)Gal(b1-4)GlcNAc(b1-2)Man(a1-6)]Man(b1-4)GlcNAc(b1-4)GlcNAc
# Outline: as §1
# [6] = target: Fuc(a1-2)[Gal(a1-3)]Gal(b1-4)GlcNAc(b1-2)Man(a1-3)[Fuc(a1-2)[Gal(a1-3)]Gal(b1-4)GlcNAc(b1-2)Man(a1-6)]Man(b1-4)GlcNAc(b1-4)GlcNAc
# Outline: as §1
# [7] = target: Fuc(a1-2)[GalNAc(a1-3)]Gal(b1-4)GlcNAc(b1-2)Man
# Outline: as §1
# [8] = target: Fuc(a1-2)[GalNAc(a1-3)]Gal(b1-4)GlcNAc(b1-3)Gal(b1-4)GlcNAc
# Outline: as §1
# [9] = target: Fuc(a1-2)[GalNAc(a1-3)]Gal(b1-4)GlcNAc(b1-3)GalNAc
# Outline: as §1
# [10] = target: Fuc(a1-3)[Gal(b1-4)]GlcNAc6S
# Outline: as §1
# Gal(a1-3)Gal(b1-4)GlcNAc = target: Gal(a1-3)Gal(b1-4)GlcNAc
# Outline: as §1
# Gal(a1-4)Gal(b1-4)Glc = target: Gal(a1-4)Gal(b1-4)Glc
# Outline: as §1
# [11] = target: Gal(b1-3)GalNAc(b1-4)Gal(b1-4)Glc
# Outline: as §1
# [12] = target: Gal(b1-3)GlcNAc(b1-3)Gal(b1-4)GlcNAc(b1-3)Gal(b1-4)GlcNAc(b1-2)[Gal(b1-3)GlcNAc(b1-3)Gal(b1-4)GlcNAc(b1-3)Gal(b1-4)GlcNAc(b1-6)]Man(a1-6)[Gal(b1-3)GlcNAc(b1-3)Gal(b1-4)GlcNAc(b1-3)Gal(b1-4)GlcNAc(b1-2)Man(a1-3)]Man(b1-4)GlcNAc(b1-4)[Fuc(a1-6)]GlcNAc
# Outline: as §1
# [13] = target: Gal(b1-3)GlcNAc(b1-6)Gal(b1-4)GlcNAc
# Outline: as §1
# [14] = target: Gal(b1-3)GlcNAc(b1-6)[Gal(b1-3)]GalNAc
# Outline: as §1
# Gal(b1-4)Gal = target: Gal(b1-4)Gal
# Outline: as §1
# Gal(b1-4)GlcNAc(b1-2)Man = target: Gal(b1-4)GlcNAc(b1-2)Man
# Outline: as §1
# [15] = target: Gal(b1-4)GlcNAc(b1-2)Man(a1-3)[Gal(b1-4)GlcNAc(b1-2)Man(a1-6)][GlcNAc(b1-4)]Man(b1-4)GlcNAc(b1-4)[Fuc(a1-6)]GlcNAc
# Outline: as §1
# [16] = target: Gal(b1-4)GlcNAc(b1-3)Gal(b1-4)GlcNAc(b1-3)Gal(b1-4)GlcNAc(b1-2)[Gal(b1-4)GlcNAc(b1-3)Gal(b1-4)GlcNAc(b1-3)Gal(b1-4)GlcNAc(b1-6)]Man(a1-6)[Gal(b1-4)GlcNAc(b1-3)Gal(b1-4)GlcNAc(b1-3)Gal(b1-4)GlcNAc(b1-2)Man(a1-3)]Man(b1-4)GlcNAc(b1-4)[Fuc(a1-6)]GlcNAc
# Outline: as §1
# [17] = target: Gal(b1-4)GlcNAc(b1-3)Gal(b1-4)GlcNAc(b1-3)Gal(b1-4)GlcNAc(b1-3)Gal(b1-4)GlcNAc(b1-3)Gal(b1-4)GlcNAc(b1-2)Man(a1-3)[Gal(b1-4)GlcNAc(b1-3)Gal(b1-4)GlcNAc(b1-3)Gal(b1-4)GlcNAc(b1-3)Gal(b1-4)GlcNAc(b1-3)Gal(b1-4)GlcNAc(b1-2)Man(a1-6)]Man(b1-4)GlcNAc(b1-4)[Fuc(a1-6)]GlcNAc
# Outline: as §1
# GalNAc(a1-3)GalNAc = target: GalNAc(a1-3)GalNAc
# Outline: as §1
# GalNAc(b1-4)Gal(b1-4)Glc = target: GalNAc(b1-4)Gal(b1-4)Glc
# Outline: as §1
# GalNAc(b1-4)GlcNAc = target: GalNAc(b1-4)GlcNAc
# Outline: as §1
# [18] = target: Glc(a1-6)Glc(a1-6)Glc(a1-6)Glc
# Outline: as §1
# [19] = target: GlcNAc(b1-2)Man(a1-3)[GlcNAc(b1-2)Man(a1-6)]Man(b1-4)GlcNAc(b1-4)GlcNAc
# Outline: as §1
# [20] = target: GlcNAc(b1-2)[GlcNAc(b1-6)]Man(a1-6)[GlcNAc(b1-2)Man(a1-3)]Man(b1-4)GlcNAc(b1-4)[Fuc(a1-6)]GlcNAc
# Outline: as §1
# [21] = target: GlcNAc(b1-3)Gal(b1-4)GlcNAc(b1-6)[GlcNAc(b1-3)Gal(b1-3)]GalNAc
# Outline: as §1
# [22] = target: GlcNAc(b1-4)GlcNAc(b1-4)GlcNAc
# Outline: as §1
# [23] = target: GlcNAc(b1-6)Gal(b1-4)GlcNAc
# Outline: as §1
# Kdn(a2-3)Gal(b1-3)GalNAc = target: Kdn(a2-3)Gal(b1-3)GalNAc
# Outline: as §1
# [24] = target: Man(a1-3)[Man(a1-6)]Man(a1-6)[Man(a1-3)]Man
# Outline: as §1
# [25] = target: Neu5Ac(a2-3)Gal(b1-3)GalNAc(b1-4)Gal(b1-4)Glc
# Outline: as §1
# [26] = target: Neu5Ac(a2-3)Gal(b1-3)GlcNAc(b1-2)[Neu5Ac(a2-3)Gal(b1-3)GlcNAc(b1-4)]Man(a1-6)[Neu5Ac(a2-3)Gal(b1-3)GlcNAc(b1-2)Man(a1-3)]Man(b1-4)GlcNAc(b1-4)GlcNAc
# Outline: as §1
# [27] = target: Neu5Ac(a2-3)Gal(b1-4)GlcNAc
# Outline: as §1
# [28] = target: Neu5Ac(a2-3)Gal(b1-4)GlcNAc(b1-2)Man
# Outline: as §1
# [29] = target: Neu5Ac(a2-3)Gal(b1-4)GlcNAc(b1-3)[Neu5Ac(a2-3)Gal(b1-4)GlcNAc(b1-6)]GalNAc
# Outline: as §1
# [30] = target: Neu5Ac(a2-3)Gal(b1-4)GlcNAc(b1-6)[Gal(b1-3)]GalNAc
# Outline: as §1
# [31] = target: Neu5Ac(a2-3)Gal(b1-4)[Fuc(a1-3)]GlcNAc(b1-2)Man
# Outline: as §1
# [32] = target: Neu5Ac(a2-3)Gal(b1-4)[Fuc(a1-3)]GlcNAc(b1-6)[Neu5Ac(a2-3)Gal(b1-3)]GalNAc
# Outline: as §1
# [33] = target: Neu5Ac(a2-6)Gal(b1-4)GlcNAc(b1-2)Man(a1-3)[Gal(b1-4)GlcNAc(b1-2)Man(a1-6)]Man(b1-4)GlcNAc(b1-4)GlcNAc
# Outline: as §1
# [34] = target: Neu5Ac(a2-6)Gal(b1-4)GlcNAc(b1-2)Man(a1-3)[Man(a1-6)]Man(b1-4)GlcNAc(b1-4)GlcNAc
# Outline: as §1
# [35] = target: Neu5Ac(a2-6)Gal(b1-4)GlcNAc(b1-2)[Neu5Ac(a2-6)Gal(b1-4)GlcNAc(b1-4)]Man(a1-3)[GlcNAc(b1-4)][Neu5Ac(a2-6)Gal(b1-4)GlcNAc(b1-2)[Neu5Ac(a2-6)Gal(b1-4)GlcNAc(b1-6)]Man(a1-6)]Man(b1-4)GlcNAc(b1-4)GlcNAc
# Outline: as §1
# [36] = target: Neu5Ac(a2-6)Gal(b1-4)GlcNAc(b1-3)Gal(b1-4)GlcNAc
# Outline: as §1
# [37] = target: Neu5Ac(a2-6)GlcNAc(b1-4)GlcNAc(b1-4)GlcNAc
# Outline: as §1
# Neu5Gc(a2-6)GalNAc = target: Neu5Gc(a2-6)GalNAc
# Outline: as §1
binder,measurement,setting,value
B1,glycan array binding signal (z-score),[1],-0.245
same,glycan array binding signal (z-score),[2],0.442
same,glycan array binding signal (z-score),[3],2.65
same,glycan array binding signal (z-score),Fuc(a1-2)Gal(b1-4)GlcNAc,-0.67
same,glycan array binding signal (z-score),[4],-0.18
same,glycan array binding signal (z-score),[5],1.88
same,glycan array binding signal (z-score),[6],-0.077
same,glycan array binding signal (z-score),[7],-0.198
same,glycan array binding signal (z-score),[8],0.152
same,glycan array binding signal (z-score),[9],0.641
same,glycan array binding signal (z-score),[10],0.316
same,glycan array binding signal (z-score),Gal(a1-3)Gal(b1-4)GlcNAc,-0.246
same,glycan array binding signal (z-score),Gal(a1-4)Gal(b1-4)Glc,2.25
same,glycan array binding signal (z-score),[11],-0.46
same,glycan array binding signal (z-score),[12],2.21
same,glycan array binding signal (z-score),[13],-0.212
same,glycan array binding signal (z-score),[14],-0.256
same,glycan array binding signal (z-score),Gal(b1-4)Gal,-0.573
same,glycan array binding signal (z-score),Gal(b1-4)GlcNAc(b1-2)Man,0.857
same,glycan array binding signal (z-score),[15],-0.281
same,glycan array binding signal (z-score),[16],1.61
same,glycan array binding signal (z-score),[17],2.04
same,glycan array binding signal (z-score),GalNAc(a1-3)GalNAc,-1.37
same,glycan array binding signal (z-score),GalNAc(b1-4)Gal(b1-4)Glc,1.66
same,glycan array binding signal (z-score),GalNAc(b1-4)GlcNAc,0.304
same,glycan array binding signal (z-score),[18],0.21
same,glycan array binding signal (z-score),[19],-0.045
same,glycan array binding signal (z-score),[20],2.54
same,glycan array binding signal (z-score),[21],0.161
same,glycan array binding signal (z-score),[22],0.057
same,glycan array binding signal (z-score),[23],-0.7
same,glycan array binding signal (z-score),Kdn(a2-3)Gal(b1-3)GalNAc,-0.503
same,glycan array binding signal (z-score),[24],1.55
same,glycan array binding signal (z-score),[25],1.67
same,glycan array binding signal (z-score),[26],1.64
same,glycan array binding signal (z-score),[27],-0.355
same,glycan array binding signal (z-score),[28],0.689
same,glycan array binding signal (z-score),[29],2.5
same,glycan array binding signal (z-score),[30],-0.111
same,glycan array binding signal (z-score),[31],-0.965
same,glycan array binding signal (z-score),[32],3.41
same,glycan array binding signal (z-score),[33],-0.494
same,glycan array binding signal (z-score),[34],-1
same,glycan array binding signal (z-score),[35],-0.64
same,glycan array binding signal (z-score),[36],-0.838
same,glycan array binding signal (z-score),[37],-0.241
same,glycan array binding signal (z-score),Neu5Gc(a2-6)GalNAc,-0.69
